Only some compounds are listed: those with a hit (about 4.1% of all), similar ones and a draw of the others.
MEKK2mut PB1 HTS: signal of MEK5 binding to mutant human MEKK2 PB1 domain | bead flow cytometry, Alexa488-MEK5 binding to MEKK2 mutant | percent response, % at 10 µM | actives 0.35% (n = 290,000) | AID 1530; in the data active means percent response above about 24%, passing the limit was not always enough
MEKK3 PB1 HTS: MEKK3-MEK5 PB1 interaction, increase or decrease; actives 1.4% (n = 290,000); Q99759; binding response (% of control), % at 10 µM; bead-based flow cytometry, Alexa488-MEK5 binding to MEKK3; actives lie on both sides; 0 = blocked by unlabeled MEK5, 100 = vehicle;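 active means binding response more than 3 SD above or below the average of its plate-row segment, actives on both sides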;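 further: Alexa488 bead fluorescence after subtracting the streptavidin-only scavenger bead signal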
CHT inh: inhibitors of human choline transporter CHT; Q9GZV3; actives 0.86% (n = 310,000); B-score at 10 µM; CHT-expressing cells, membrane potential dye, choline response; stronger effect = lower value;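 active means B-score over 3 SD under the library average, and starting fluorescence ratio not unusually high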;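 further: choline stimulus applied at its EC90 after an EC20 pre-addition; B-score computed on integrated fluorescence ratio after choline addition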
Target sequence (Q9GZV3 whole entry, looked up): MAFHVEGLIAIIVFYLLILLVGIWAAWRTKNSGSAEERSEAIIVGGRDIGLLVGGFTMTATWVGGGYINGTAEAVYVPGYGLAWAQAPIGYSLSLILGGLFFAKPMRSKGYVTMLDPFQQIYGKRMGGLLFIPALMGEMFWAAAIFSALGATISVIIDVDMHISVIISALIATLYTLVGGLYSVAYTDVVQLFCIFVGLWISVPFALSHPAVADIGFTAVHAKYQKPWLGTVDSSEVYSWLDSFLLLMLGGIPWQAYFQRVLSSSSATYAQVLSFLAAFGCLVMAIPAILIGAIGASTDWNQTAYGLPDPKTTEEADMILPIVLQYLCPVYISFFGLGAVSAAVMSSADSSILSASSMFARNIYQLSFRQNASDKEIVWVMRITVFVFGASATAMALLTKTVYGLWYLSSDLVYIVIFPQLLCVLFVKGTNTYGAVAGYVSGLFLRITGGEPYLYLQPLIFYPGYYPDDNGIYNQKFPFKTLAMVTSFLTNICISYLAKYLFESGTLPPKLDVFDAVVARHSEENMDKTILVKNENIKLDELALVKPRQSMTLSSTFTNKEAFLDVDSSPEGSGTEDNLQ
MEKK2 WT-MEK5: raises or lowers MEK5 binding to wildtype human MEKK2 PB1 domain. actives 1.1% (n = 290,000). bead flow cytometry, Alexa488-MEK5 binding to MEKK2 WT; actives lie on both sides. binding response (% of control), % at 10 µM. Q9Y2U5; in the data active means binding response below about 67% or above about 130%
SUMO Mot1 rescue: blocks SUMOylation pathway, rescuing yeast Mot1-301 growth | growth rescue, % at 18.8 µM | actives 1% (n = 320,000) | S. cerevisiae Mot1-301 growth rescue, ATP luminescence, 38.5C; percent above DMSO median, 100 means doubled;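 active means every valid replicate shows activation above 250% relative to neutral control wells; inactive means the rest, any valid replicate at or below 250%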;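 further: OY570 slx delta 5 strain wells were the positive control but not used for scaling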
CHT PAM: human CHT allosteric activation; Q9GZV3; CHT-expressing cells, membrane potential dye, choline EC20; stronger effect = higher value; LV-AA mutant CHT in HEK293 cells; B-score at 10 µM; actives 0.49% (n = 310,000);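 active means initial fluorescence not abnormally high and integrated response B-score, plate-corrected, over 3 SD above library mean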
CHT inh conf: confirmation of human choline transporter CHT inhibitors. shares compounds with CHT inh. actives 70% (n = 2,400). CHT activity remaining % of control (stronger effect = lower value), % at 10 µM. AID 493221. CHT-expressing cells, choline membrane potential dye; LV-to-AA substituted CHT, HEK293 cells;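 active means choline transporter activity left, mean of duplicates at 10 µM, below buffer-only control mean minus 3 SD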;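 further: depolarization triggered by choline at its EC90 following an EC20 pre-addition; 0% = hemicholinium-3 full block and 100% = buffer-only control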
HEK293 CHT ctr: counter-screen for CHT inhibitors: effect in parental HEK293 cells | actives 4% (n = 2,400) | shares compounds with CHT inh | membrane potential ratio readout (active if shifted either direction beyond buffer ±3SD; no single direction) at 10 µM | membrane potential dye, choline response; active = decrease or increase beyond buffer ±3SD;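 further: parental cells lack the transporter so any hit is non-specific; ratio is peak minus trough fluorescence over baseline after EC90 choline challenge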
Numbers without * were called inactive; i = inactive; nt = no result given.

SMILES | MEKK2mut PB1 HTS | MEKK3 PB1 HTS | CHT inh | MEKK2 WT-MEK5 | SUMO Mot1 rescue | CHT PAM | CHT inh conf | HEK293 CHT ctr
O=C(CCCSc1nnc(-c2cccs2)n1CC1CCCO1)c1ccccc1 (configuration not stated) | -1 | 102 | -5.5* | 100 | -5 | i | i | -8.6*
Cc1ccc(S(=O)(=O)NC(=O)c2ccc(-c3ccc(C)c4ccccc34)o2)cc1 | 1 | 104 | -5* | 100 | 6 | i | i | i
Cc1ccc(C2C(C#N)=C(N)Oc3cc(N)ccc32)cc1 (configuration not stated) | 2 | 100 | i | 103 | -8 | i | nt | nt
CCOC(=O)c1ccc(NC(=O)CN2C(=O)CSC2=O)cc1 | -1 | 100 | i | 95 | -12 | i | nt | nt
CC(OC(=O)Cc1c[nH]c2ccccc12)C(=O)Nc1ccccc1[N+](=O)[O-] (configuration not stated) | nt | nt | i | nt | -27 | i | nt | nt
O=C(CSc1nc2c(c(=O)n1-c1ccc(Cl)cc1)SCC2)N1CCCC1 | 5 | 114 | -6.8* | 111 | -5 | i | i | i
O=C(NCc1cccnc1)c1ccc(COc2ccc3c(c2)CCC3)o1 | 0 | 102 | i | 101 | -1 | i | nt | nt
O=C(NCCCn1ccnc1)/C(=C\c1ccc(Br)cc1)NC(=O)c1ccccc1 | 2 | 100 | -5* | 95 | -7 | i | 59%* | i
Cc1cnc(C)c(N2CCN(Cc3nc(-c4cccc(F)c4F)oc3C)CC2)n1 | -6 | 100 | -7.2* | 95 | -6 | i | 29%* | i
O=C(N/C(=C\c1ccc(Br)cc1)C(=O)N1CCOCC1)c1ccccc1Cl | 4 | 105 | -5.6* | 106 | 123 | i | i | i
COc1cc(/C=N/OCC(=O)NC2CCCCC2)ccc1OCc1ccccc1 | -2 | 99 | i | 96 | 3 | i | nt | nt
O=C(CCSCCc1ccccn1)Nc1ccc(Br)cn1 | 3 | 100 | i | 99 | 222 | i | nt | nt
O=C(NCCO)c1cc2c([nH]c3ccccc32)c(-c2ccccc2)n1 | 1 | 100 | i | 101 | 1 | i | nt | nt
CCC1=Nc2ccccc2-c2nnc(SC)nc2O1 | 9 | 114 | i | 109 | -3 | i | nt | nt
O=C(NCC(c1ccco1)N1CCCCC1)c1cccc(NS(=O)(=O)c2ccc(Br)cc2)c1 (configuration not stated) | nt | nt | -11* | nt | -8 | i | 37%* | i
CCn1cc(C(=O)NCCCN2CCC(C)CC2)c(=O)c2cc(S(=O)(=O)N(C)C3CCCCC3)ccc21 | 1 | 98 | -6.5* | 104 | 249 | i | 39%* | i
Cc1ccc(NC(=S)Nc2ccc(F)cc2)cc1C | 1 | 99 | -8.8* | 103 | -6 | i | 65%* | i
COc1ccc(S(=O)(=O)Nc2ccc(N3CCOCC3)nc2)cc1 | 0 | 99 | i | 99 | -17 | i | nt | nt
CC(C)(C)CC(=O)NCCc1csc(-c2ccccc2)n1 | 9 | 108 | -5.3* | 104 | 20 | i | 55%* | i
CCCN1Cc2cccc(C(=O)NCc3ccccc3OC)c2C1=O | 2 | 103 | -5.3* | 103 | 8 | i | 71%* | i
Cc1ccc(CS(=O)Cc2ccc(C(=O)NC3CCC(C)CC3)o2)cc1 (configuration not stated) | 2 | 102 | -9.8* | 99 | 3 | i | 3.4%* | i
CCCN(CC(=O)Nc1ccccc1C)C(=O)c1sc2ccccc2c1Cl | nt | nt | nt | nt | 0 | nt | nt | nt
COC(=O)C1=C(C(=O)OC)[C@@H]2N(C)c3ccc(OC)cc3[C@@]23C[C@@H](C(=O)OC)N(C(=O)c2cc(C)oc2C)C3=N1 | 3 | 105 | i | 102 | 19 | i | nt | nt

Assay outcomes as filed in PubChem BioAssay.
